Results from PubChem BioAssay (NCATS).
Several values for one entry are separate records, joined by “and”; a condition that tells them apart may be missing. Identical values can stand only once. Results filed as inconclusive are left out. Values without a mark were called inactive. Activity calls are given as the source filed them. Calls come from the whole dose curve; as a rule, active = well fitted curve in the direction sought with a large enough effect; inconclusive = small, poorly fitted or top-dose-only effect, or another doubt; inactive = no such curve, though single readings can be large; an effect the other way counts as inactive or inconclusive.

How the values were obtained:
[1] = molecular target: Cellular tumor antigen p53 (Homo sapiens) (UniProt P04637); assay: Primary qHTS for small molecule compounds that upregulate eGFP-tagged delta133p53alpha (in N-terminal) cells. (AID 2060322); settings: NCI-H358 eGFP-delta133p53alpha fluorescence, 24 h; activation: stronger effect = higher value; note: nearly all actives have a fitted effect of over 75% in size; note: potency is the fitted concentration of half-maximal effect;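 for activation: series mostly up to about 56 µM; 0% = DMSO vehicle and 100% = reference activator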
Cellular tumor antigen p53 (Homo sapiens), sequence (P04637 whole entry, looked up): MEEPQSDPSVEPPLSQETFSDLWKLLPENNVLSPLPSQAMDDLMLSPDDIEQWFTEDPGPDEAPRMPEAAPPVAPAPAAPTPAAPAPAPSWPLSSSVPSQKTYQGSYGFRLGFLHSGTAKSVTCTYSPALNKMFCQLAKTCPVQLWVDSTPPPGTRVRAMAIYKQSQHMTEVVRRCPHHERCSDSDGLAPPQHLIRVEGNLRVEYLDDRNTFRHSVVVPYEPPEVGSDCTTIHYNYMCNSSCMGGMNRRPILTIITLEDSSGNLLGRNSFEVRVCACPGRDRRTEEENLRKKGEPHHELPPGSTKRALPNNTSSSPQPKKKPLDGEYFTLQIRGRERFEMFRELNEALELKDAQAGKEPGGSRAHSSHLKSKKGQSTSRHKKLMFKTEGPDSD
How it was run: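 NCI-H358 cells pre-induced 24 h with 10 ng/ml doxycycline to express N-terminal eGFP-delta133p53alpha, then dosed 24 h at 37C without doxycycline; fixed, Hoechst-stained, GFP intensity by laser scanning cytometry, normalized to DMSO (0%) and 57.5 uM 5-azacytidine (100%).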

[2] = molecular target: Aldehyde dehydrogenase, mitochondrial (Homo sapiens) (UniProt P05091); assay: qHTS for Inhibitors of the Aldehyde Dehydrogenase Family (ALDH2) Primary screen (AID 2061308);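 note: plate controls were vehicle for no effect and reference inhibitor for full effect; nearly all actives have a fitted effect of over 55% in size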
[3] = molecular target: Retinaldehyde dehydrogenase 3 (Homo sapiens) (UniProt P47895); assay: qHTS for Inhibitors of the Aldehyde Dehydrogenase Family (ALDH1A3) Primary screen (AID 2061315);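 note: plate controls were DMSO vehicle for no effect and reference inhibitor for full effect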
[4] = BET inhibitor-based combinations targeting novel dependencies in MECOM-rearranged (r) AML: SET-2 cell line (AID 2202231); settings: SET-2 AML cells viability, CellTiter-Glo luminescence, 48 h; viability: stronger effect = lower value, concentration not given here; note: nearly all actives have a fitted effect of over 35% in size; note: potency is the fitted concentration of half-maximal effect;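 for viability: plate controls were DMSO treated cells for no effect and wells without cells for full effect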
How it was run: (§1)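 Each compound was tested at eleven concentrations on cells seeded at 500/well. After two days' incubation, ATP-based luminescence reported viability; responses relative to DMSO and blank wells yielded AUC and cell-line-centred Z-AUC.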

[5] = BET inhibitor-based combinations targeting novel dependencies in MECOM-rearranged (r) AML: OCI-AML3 cell line (AID 2202232); settings: Potency: OCI-AML3 viability; note: nearly all actives have a fitted effect of over 35% in size; note: potency is the fitted concentration of half-maximal effect
How it was run: as §1

[6] = BET inhibitor-based combinations targeting novel dependencies in MECOM-rearranged (r) AML: MV-4-11 cell line (AID 2202233); note: nearly all actives have a fitted effect of over 45% in size; note: potency is the fitted concentration of half-maximal effect
How it was run: (§2)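 First, 500 cells per well were seeded; next, drugs were pinned as 11-point doses; then plates sat 48 hr in the incubator; finally CellTiter-Glo was added and luminescence read, with AUC and Z-AUC computed.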

[7] = BET inhibitor-based combinations targeting novel dependencies in MECOM-rearranged (r) AML: HNT-34 cell line (AID 2202234); note: nearly all actives have a fitted effect of over 35% in size; note: potency is the fitted concentration of half-maximal effect
How it was run: as §2

[8] = BET inhibitor-based combinations targeting novel dependencies in MECOM-rearranged (r) AML: AML-191 cell line (AID 2202236; note: nearly all actives have a fitted effect of over 35% in size; note: potency is the fitted concentration of half-maximal effect)
How it was run: as §1

[9] = BET inhibitor-based combinations targeting novel dependencies in MECOM-rearranged (r) AML: UCSD-AML1 cell line (AID 2202235); note: nearly all actives have a fitted effect of over 40% in size; note: potency is the fitted concentration of half-maximal effect
How it was run: as §2

[10] = BET inhibitor-based combinations targeting novel dependencies in MECOM-rearranged (r) AML: AML-194 cell line (AID 2202237; note: nearly all actives have a fitted effect of over 40% in size; note: potency is the fitted concentration of half-maximal effect)
How it was run: as §1

SMILES	Potency [1]	Potency [2]	Potency [3]	Potency [4]	Potency [5]	Potency [6]	Potency [7]	Potency [8]	activation [1]	viability [4] [%]	Potency [9]	Potency [10]
CNC(=O)c1nn(C)c2c1C(C)(C)Cc1cnc(Nc3ccc(N4CCN(C)CC4)cc3)nc1-2	38.5 µM (active) and 9.53 µM (active)	inactive	inactive	0.833 µM (active)	5.25 µM (active)	132 nM (active)	263 nM (active)	1.18 µM (active)				
CCC(CC)CC1(C(=O)Nc2ccccc2SC(=O)C(C)C)CCCCC1		inactive	inactive		inactive	inactive	inactive	inactive	18.8%	117		
Nc1cccc(-c2cc3c(Oc4cccc(O)c4)ncnc3[nH]2)c1		inactive	inactive	20.9 µM (active)	13.2 µM (active)	2950 nM (active)	468 nM (active)	3.32 µM (active)	-3.57%		8.33 µM (active)	5.9 µM (active)
Cc1cc(O)c(-c2ccc([C@@H](C)CN(C)C)cc2)c2c1[nH]c(=O)c1sccc12	0.301 µM (active)	inactive	inactive	0.148 µM (active)	0.132 µM (active)	83.3 nM (active)	148 nM (active)	0.118 µM (active)				0.417 µM (active)
CCCCCCCCCC(=O)N[C@@H](Cc1c[nH]c2ccccc12)C(=O)N[C@H](CC(N)=O)C(=O)N[C@@H](CC(=O)O)C(=O)N[C@@H]1C(=O)NCC(=O)N[C@@H](CCCN)C(=O)N[C@@H](CC(=O)O)C(=O)N[C@H](C)C(=O)N[C@@H](CC(=O)O)C(=O)NCC(=O)N[C@H](CO)C(=O)N[C@@H]([C@@H](C)CC(=O)O)C(=O)N[C@@H](CC(=O)c2ccccc2N)C(=O)O[C@@H]1C		inactive	inactive		inactive	inactive	inactive	inactive	-9.73% and 21%	107	inactive	inactive
CCOc1cc2ncc(C#N)c(Nc3ccc(F)c(Cl)c3)c2cc1NC(=O)/C=C/CN(C)C	13.5 µM (active)	inactive	inactive	5.9 µM (active)	4.17 µM (active)	934 nM (active)	296 nM (active)	4.68 µM (active)			1.48 µM (active)	5.25 µM (active)
Cc1[nH]nc(C(F)(F)F)c1Cc1sc2c(c1C(=O)N1C[C@](C)(O)CO1)c(=O)n(C)c(=O)n2C(C)C		inactive	inactive		inactive	inactive	inactive	inactive	-10.3%	110		inactive
OCCCNc1cc(-c2ccnc(Nc3cccc(Cl)c3)n2)ccn1	172 nM (active) and 301 nM (active)	inactive	inactive	0.132 µM (active)	0.118 µM (active)	132 nM (active)	132 nM (active)	0.0934 µM (active)			0.0833 µM (active)	0.332 µM (active)
CCN1CCN(Cc2ccc(NC(=O)c3ccc(C)c(NC(=O)c4cncc(-c5cccs5)c4)c3)cc2C(F)(F)F)CC1	26.9 µM (active)	inactive	inactive	5.9 µM (active)	4.17 µM (active)	118 nM (active)	14.8 nM (active)	1.05 µM (active)			1.05 µM (active)	1.18 µM (active)
CNC1CCC(N(Cc2cccc(-c3ccncc3)c2)C(=O)c2sc3ccccc3c2Cl)CC1 (configuration not stated)	24.3 µM (active) and 30.1 µM (active)	inactive	inactive	26.3 µM (active)	18.6 µM (active)	16600 nM (active)	26300 nM (active)	20.9 µM (active)				23.5 µM (active)
CC(C)c1cnn2c(NCc3ccccc3)cc(N[C@@H](CO)[C@H](O)CO)nc12	544 nM (active) and 1.51 µM (active)	inactive	inactive	0.296 µM (active)	0.468 µM (active)	372 nM (active)	296 nM (active)				0.372 µM (active)	0.372 µM (active)
O=C(O)[C@H](CC(=O)N1C[C@H]2CCCC[C@H]2C1)Cc1ccccc1		inactive	inactive		inactive	inactive	inactive		38.3%	105	inactive	inactive
CO[C@H]1C[C@@H]2CC[C@@H](C)[C@@](O)(O2)C(=O)C(=O)N2CCCC[C@H]2C(=O)O[C@H]([C@H](C)C[C@@H]2CC[C@@H](OP(C)(C)=O)[C@H](OC)C2)CC(=O)[C@H](C)/C=C(\C)[C@@H](O)[C@@H](OC)C(=O)[C@H](C)C[C@H](C)/C=C/C=C/C=C/1C		inactive	inactive	23.5 µM (active)	23.5 µM (active)	14800 nM (active)			3%		0.0033 µM (active)	
O=C(Nc1ccccc1-c1cn2c(CN3CCNCC3)csc2n1)c1cnc2ccccc2n1		inactive	inactive	8.33 µM (active)	20.9 µM (active)	5250 nM (active)	20900 nM (active)	7.42 µM (active)	-29.5%		8.33 µM (active)	8.33 µM (active)
C=CC(=O)Nc1cccc(Nc2nc(Nc3ccc(OCCOC)cc3)ncc2F)c1	9.53 µM (active)	inactive	inactive	16.6 µM (active)	14.8 µM (active)	1480 nM (active)	1860 nM (active)				8.33 µM (active)	9.34 µM (active)
